According to article PMC4336329 (PLoS ONE, 2015):
The whole screen tested about 310,000 compounds, of which about 2,200 (0.71%) showed an effect of 50% or more. The effect is printed as a negative number. The entries come from a sample that favours strong results as a whole.

Each molecule was assayed against human ether-à-go-go-related gene (hERG) potassium channel (human, UniProt Q12809) (assay: primary screen, population patch clamp on CHO cells stably expressing hERG; higher = less effect of the substance).
human ether-à-go-go-related gene (hERG) potassium channel, sequence (Q12809 whole entry, looked up): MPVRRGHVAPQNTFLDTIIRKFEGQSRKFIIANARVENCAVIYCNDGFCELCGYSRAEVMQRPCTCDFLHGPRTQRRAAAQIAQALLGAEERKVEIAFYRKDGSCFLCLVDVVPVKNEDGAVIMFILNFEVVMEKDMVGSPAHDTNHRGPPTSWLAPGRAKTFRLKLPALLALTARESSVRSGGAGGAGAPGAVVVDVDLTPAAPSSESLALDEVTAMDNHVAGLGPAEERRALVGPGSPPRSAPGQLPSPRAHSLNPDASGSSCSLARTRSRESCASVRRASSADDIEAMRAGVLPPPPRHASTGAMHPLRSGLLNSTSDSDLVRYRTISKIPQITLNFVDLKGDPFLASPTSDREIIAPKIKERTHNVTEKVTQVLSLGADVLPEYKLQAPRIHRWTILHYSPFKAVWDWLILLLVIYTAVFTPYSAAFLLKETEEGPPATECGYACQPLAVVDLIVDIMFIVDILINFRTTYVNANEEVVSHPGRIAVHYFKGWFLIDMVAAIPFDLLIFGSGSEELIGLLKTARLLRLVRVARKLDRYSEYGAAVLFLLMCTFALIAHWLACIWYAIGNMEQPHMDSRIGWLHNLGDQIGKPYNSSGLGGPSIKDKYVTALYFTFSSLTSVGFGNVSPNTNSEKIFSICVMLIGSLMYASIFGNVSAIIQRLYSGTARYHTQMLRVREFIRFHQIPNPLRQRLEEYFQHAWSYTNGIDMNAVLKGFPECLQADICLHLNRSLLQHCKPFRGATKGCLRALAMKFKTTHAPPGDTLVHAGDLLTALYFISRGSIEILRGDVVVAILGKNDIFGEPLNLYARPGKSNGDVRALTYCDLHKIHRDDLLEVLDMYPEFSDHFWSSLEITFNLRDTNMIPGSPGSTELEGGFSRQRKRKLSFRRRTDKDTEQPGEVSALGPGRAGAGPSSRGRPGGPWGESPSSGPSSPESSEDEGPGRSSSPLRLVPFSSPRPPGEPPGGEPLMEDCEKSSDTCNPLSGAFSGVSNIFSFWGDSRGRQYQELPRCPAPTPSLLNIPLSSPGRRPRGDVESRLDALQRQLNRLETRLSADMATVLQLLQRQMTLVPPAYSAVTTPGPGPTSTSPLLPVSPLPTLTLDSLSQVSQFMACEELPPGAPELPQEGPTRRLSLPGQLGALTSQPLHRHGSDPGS

SMILES | hERG current change (%, negative = inhibition) at 1uM
COc1cc(CN2CCC(n3nccc3NC(=O)CCCc3ccccc3)CC2)ccc1F | 9.25%
Cc1ccc(S(=O)(=O)N2CCCCC2)cc1NC(=O)CN1CC=C(c2ccccc2)CC1 | -0.529%
Cc1ccc(C(=O)N/C(=C\c2ccc(-c3ccccc3[N+](=O)[O-])o2)C(=O)NCCCN(C)C)cc1 | -14.9%
CC(C)CN1CCN(Cc2nc3ccccc3s2)CC1CCO (centres unmarked) | -5.53%
O=C(COC(=O)c1nc(Cl)c(Cl)c(Cl)c1Cl)NCc1ccccc1 | 3.59%
COc1ccc(Nc2nc3ccccc3n2C)cc1 | 13.1%
CCOc1cc(/C=N/NC(=O)c2cccnc2)ccc1O | 7.47%
C#CCN(N(C)c1ncc(C(F)(F)F)cc1Cl)S(=O)(=O)c1ccc2ccccc2c1 | 14.3%
CCOC(=O)C1(CCOc2ccccc2)CCN(Cc2cccc(O)c2)CC1 | -28.7%
COc1ccc(S(=O)(=O)N2CCC(Nc3ccccc3Cl)CC2)cc1 | 28.1%
O=C(CN1CCCCCC1)Nc1ccc(Br)cn1 | 3.88%
COc1ccc(S(=O)(=O)N2CCN(Cc3ccc(Cl)cc3)CC2)cc1 | -4.05%
CCOC(=O)Nc1c(C(=O)OC)[nH]c2cc(OC)ccc12 | -3.1%
CC1=CC2=NC(=O)CC(C)(C(=O)N(CC(=O)NC(C)(C)C)Cc3cccs3)N2C=C1 (centres unmarked) | -2.79%
COc1ccc(CCn2c(=N)c(C(=O)NCC3CCCO3)cc3c(=O)n4cccc(C)c4nc32)cc1OC (centres unmarked) | -87.1%
CCn1c(SCC(=O)Nc2ccc(C)cc2)nc2nc3c(cc2c1=O)COC(C)(C)C3 | -76.5%
C/C(CC(=O)Nc1cccc(Cl)c1Cl)=N\NC(=O)c1ccccc1C | 8.35%
O=C(CN1CCN(Cc2ccccc2)CC1)Nc1ccc(F)c(F)c1.O=C(O)C(=O)O | -21.9%
CCOc1ccc(CN(C)CC(=O)NCc2ccc(F)cc2)cc1 | -78.6%
CC(=O)Nc1ccc(S(=O)(=O)NCc2ccc(C(=O)NCCCN3CCC(C)CC3)cc2)cc1 | 16.7%
COc1cccc(N2CCN(C(=O)c3nc4nc(C)cc(C)n4n3)CC2)c1 | 8.37%
COc1cc(C(=O)N(CCc2ccccc2)C2=CC3CCC(C2)N3C)cc(OC)c1OC.Cl.O (centres unmarked) | -13.5%
Cc1ccc2nc(-c3ccccn3)oc2c1 | 12.6%
CC(=O)c1ccc(-n2c(-c3cc(-c4ccsc4)n[nH]3)n[nH]c2=S)cc1 | 7.9%

SMILES | hERG current change (%, negative = inhibition) at 1uM
S=C(NC1CCCCC1)N1CCN(C/C=C/c2ccccc2)CC1 | 3.77%
O=[N+]([O-])c1ccc(CS(=O)(=O)N2CCN(c3ccccc3)CC2)cc1 | -3.45%
CC1(c2ccc([N+](=O)[O-])cc2)Nc2ccccc2S1 (centres unmarked) | 10.9%
C/C(=N\NC(=O)c1ccc(CN2CCOCC2)cc1)c1ccc([N+](=O)[O-])cc1 | 10%
COCCn1c(C)cc(/C=C2\NC(=S)N(C)C2=O)c1C | 9.65%
CCN(CC1CCCN(CCc2cccc(F)c2)C1)C(=O)c1cc2ccccc2o1 (centres unmarked) | -64.7%
CNC(=O)CN(c1cc(C)ccc1C)S(C)(=O)=O | 2.83%
CSc1ccc(/C=N/N2CCN(Cc3ccccc3Cl)CC2)cc1 | 9.96%
COc1ccc(CC2(CO)CCN(C/C=C/c3ccccc3OC)CC2)cc1 | -71.4%
Cc1ccc(N2CC(C(=O)N3CCC4(CC3)CC(=O)c3ccccc3O4)CC2=O)cc1 (centres unmarked) | -47.4%
O=C(CSc1nncn1-c1ccccc1)Nc1cc(Cl)cc(Cl)c1 | 5.88%
COCCN(C(=O)CSc1nc2ccccc2c(=O)n1CCOC)c1c(N)n(Cc2ccccc2)c(=O)[nH]c1=O | 12.6%
COc1ccc(NS(=O)(=O)NC(=O)c2c[nH]c3ccccc23)cc1 | 9.58%
N#Cc1ccc(OCc2cccc(S(=O)(=O)N3CCOCC3)c2)cc1 | -57.3%
Cc1ccc(-c2csc(NC(=O)c3ccc(F)cc3)c2C(=O)O)cc1 | 16%
N=c1c(C(=O)NC2CCCC2)cc2c(=O)n3ccccc3nc2n1Cc1ccccc1 | -55.9%
COc1ccc(C(=O)N2CCC(C(=O)c3ccc(F)cc3)CC2)cc1 | -66.1%
CCOC(=O)C1CCCN(C(=O)c2cc(-c3ccccc3)on2)C1 (centres unmarked) | 3.94%
Clc1ccc(CSc2nnc(-c3cccnc3)n2Cc2ccco2)c(Cl)c1 | -42.3%
CCSc1nnc(NC(=O)Nc2cccc(C)c2)s1 | 12.2%
Cc1cc(C)cc(NC(=O)C(c2ccccc2)N2CCCC2)c1 (centres unmarked) | 12.6%
Cc1ccc(S(=O)(=O)N(C)c2ccc(C(=O)Nc3c(C)n(C)n(-c4ccccc4)c3=O)cc2)cc1 | 4.15%
CN(c1cccc(NC(=O)CN(c2cccc(F)c2)S(C)(=O)=O)c1)S(C)(=O)=O | 11.3%
O=C(Cn1cnc2ccccc21)Nc1ccc(C(=O)O)cc1.O=C(O)C(=O)O | -52.9%

SMILES | hERG current change (%, negative = inhibition) at 1uM
O=C(NCCN1CCN(S(=O)(=O)c2ccccc2)CC1)C(=O)Nc1ccc(F)cc1 | 8.68%
CC(C)C[C@H]1CN=C(Nc2ccccc2)N1CCC(C)c1ccccc1 (some centres unmarked) | -8.04%
CCOCCCNc1nc2nc3ccc(C)cn3c(=O)c2cc1C(=O)NCC1CCCO1 (centres unmarked) | -76%
O=C(COc1ccc(F)cc1)Nc1ccc(-n2cnnn2)cc1 | -27.2%
CCN(CC(=O)NCc1cccs1)C(=O)COc1cccc(C(F)(F)F)c1 | -7.5%
COc1ccc(O)c(CN2CCN(CCCc3ccccc3)C(CCO)C2)c1 (centres unmarked) | -21.7%
CCOC(=O)C(C)Sc1nnc(Cn2c(=O)sc3ccccc32)n1-c1ccccc1 (centres unmarked) | 4.98%
Cc1cc(OCCN2CCC(Cc3ccccc3)CC2)ccc1[N+](=O)[O-].O=C(O)C(=O)O | -53.5%
Cc1cc(OCC(=O)N2CCC(C(=O)O)(c3ccccc3)CC2)c2c(C)c(C)c(=O)oc2c1 | 4.94%
CC1CCCC(C)N1CC(O)COc1ccc(Cl)cc1 (centres unmarked) | -57.6%
CC(C)OCCCn1c(=N)c(S(=O)(=O)c2ccccc2)cc2c(=O)n3ccccc3nc21 | -0.118%
Cc1cc(Br)c2nc3c(c(C(=O)O)c2c1)CCCCC3 | 7.18%
Br.N=c1n(CCN2CCOCC2)c2ccccc2n1CC(=O)c1ccc(Cl)c(Cl)c1 | -69.1%
CCOc1ccc(CN2CCN(CCCc3ccccc3)CC2CCO)cc1 (centres unmarked) | -80.9%
Nc1nc(Br)c2ccccc2c1-c1ccccc1 | 9.58%
COc1ccccc1CCc1nnc(CCC(=O)N(C)Cc2ccncc2C)o1 | 16.2%
Cc1ccc(C)c(N(C(=O)CNC(=O)c2ccco2)C(C(=O)NC2CCCCC2)c2ccncc2)c1 (centres unmarked) | 7.2%
CCc1ccc(CN(C)C(=O)C2CCC(=O)N(CC3CCCCC3)C2)cc1 (centres unmarked) | -12.3%
CC1(C)CC(=O)CC2(C1)NCC(c1ccccc1Cl)c1c2[nH]c2ccccc12.Cl (centres unmarked) | -3.21%
CN1CCN(C2=C(Cl)C(=O)N(CCc3ccccc3)C2=O)CC1 | 17.7%
O=C(CN(c1ccc([N+](=O)[O-])cc1)S(=O)(=O)c1ccccc1)N1CCCCC1 | -0.85%
Cc1cc(F)c(F)c(C(=O)N2CCC(C)CC2)c1Cl | 5.24%
COc1cccc(CN(C)CC(=O)NCc2ccccc2Cl)c1 | 14.6%
COc1ccc(N(CC(O)CN2CCCCC2)S(=O)(=O)c2ccc(C)cc2)cc1 (centres unmarked) | -82.9%

SMILES | hERG current change (%, negative = inhibition) at 1uM
COc1ccc(CNS(=O)(=O)c2c(C(=O)N3CCCCCC3)c(C)n(C)c2C)cc1 | 10.5%
O=C(NC1CCCCC1)NC1CCN(S(=O)(=O)c2ccc3c(c2)OCCO3)CC1 | 9.08%
CC(=O)c1nc2ccccc2n1Cc1ccccc1 | 9.31%
CN1C(=O)[C@@H]2[C@H](C1=O)[C@@H]1C(=O)Nc3ccccc3C(=O)N1[C@@H]2c1ccc(Br)cc1 | -16.7%
Cc1ccc(Nc2nc(N)nc(CN3CCN(Cc4ccc5c(c4)OCO5)CC3)n2)cc1Cl | -34.6%
O=C(NCCN1CCCCCC1)c1ccc(CS(=O)(=O)c2ccc(Br)cc2)o1 | -37.9%
CC1=NNC(=O)C1CCC(=O)N/N=C/c1ccc(Cl)cc1Cl (centres unmarked) | 12.6%
COc1ccc(S(=O)(=O)N(C)CC(=O)N2CCOCC2)cc1 | -2.22%
COCCCn1c(=S)[nH]c2c(sc3ccccc32)c1=O | 14.1%
CC(=O)NCCC(=O)Nc1sc2c(c1-c1nc3ccccc3[nH]1)CCCC2 | 7.25%
c1cncc(-c2nc(-c3ccc4c(c3)OCCO4)cs2)c1 | 9.93%
COc1ccc(CCNCC(O)COc2ccc(Cl)cc2)cc1OC.Cl (centres unmarked) | -56%
Brc1csc(C=Nc2ccc3c(c2)OCCOCCOCCOCCO3)c1 | -78.1%
O=S(=O)(c1cccs1)N1CCN(c2ccnc3cc(Cl)ccc23)CC1 | -2.74%
CCn1cnc2cc(NCc3nc4ccccc4n3Cc3ccccc3)ccc21 | -15.2%
CC(=O)c1ccc(N2CCN(S(=O)(=O)c3csc(C(N)=O)c3)CC2)cc1 | -14.2%
Cn1c(=O)c2c(ncn2CC(=O)N2CCN(c3ccccc3)CC2)n(C)c1=O | 8.13%
CCOc1ccc(N=C2Sc3nc4ccc(C)cc4cc3CN2CCOC)cc1 | 16.5%
COc1ccc(CCNC(=O)c2cc3c(=O)n4ccccc4nc3n(CCCN3CCOCC3)c2=N)cc1OC | -39.4%
COc1ccc(Cn2nnnc2C(c2ccc(C)cc2)N2CCN(C3CCCC3)CC2)cc1.Cl (centres unmarked) | -32.4%
O=C(CCN1CCN(S(=O)(=O)c2ccc(Cl)cc2)CC1)Nc1ccccc1F | 4.11%
O=C(CN1CCN(Cc2ccc3c(c2)OCO3)CC1)Nc1ccc2c(c1)OCO2 | -64.3%
CC(C)CNC(=O)CSc1nnc(-c2ccccn2)n1Cc1ccccc1 | 7.89%
